Data reported in PubChem BioAssay (NCI).
The panel holds about 79,000 compounds, 15% with a hit somewhere; the sample as a whole holds those more often. Values without a mark were called inactive. Calls of active or inactive are those of the source. No stated cut-off is given here; in the data, active means growth inhibition above about 70%; inactive means the rest.

Test: NCI Yeast Anticancer Drug Screen. Data for the mlh1 rad18 strain (AID 175)
Details: S. cerevisiae mlh1 rad18 strain growth inhibition; at 50.0 µM; hits give high values
Method in brief: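 Yeast w/ defined DNA-repair lesions; compound exposure; growth vs vehicle controls → % inhibition.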
For O=S1(=O)CC(N2CCOCC2)C2=C(O1)c1sc(-c3ccccc3)nc1CC2 (stereo not given), the growth inhibition was -3.95%.
For O=C(Cn1c(-c2ccccc2)cc2ccccc21)N1CCOCC1, the growth inhibition was -28.1%.
In the case of CCOC(=O)/C(C(C)=O)=C1\C(=O)c2ccccc2-c2ccccc21, the growth inhibition is reported as 12.5%.
With COC(=O)C1=C(C(=O)OC)C2(C3C(SC)=CC(C)(C)CC3S1)N(Cc1ccccc1)CCN2Cc1ccccc1 (stereo not given) the growth inhibition was -27.2%.
With CCCO[C@@H]1[C@@H](OC(C)=O)[C@@H](OC(C)=O)C(C)(C)/C=C/[C@H](C)C(=O)[C@@]2(OC(C)=O)C[C@@](C)(OC(C)=O)[C@H](OC(C)=O)[C@@H]2[C@H]2OC(=O)CC[C@@]12OC(=O)c1ccccc1 the growth inhibition was -29.1%.
For O=C(NC1=C(Cl)C(=O)c2ccccc2C1=O)C(=O)c1c(O)c2ccccc2oc1=O, the growth inhibition was 91.3% (active).
For Clc1ccc2c(N3CCC(CCC4CCN(c5ncnc6cc(Cl)ccc56)CC4)CC3)ncnc2c1, the growth inhibition was -14.2%.
Compound Cn1cnnc1Sc1c([N+](=O)[O-])nc(-c2ccc([N+](=O)[O-])cc2)n1C has a growth inhibition of 8.95%.
COc1ncn(C2CC(OC(=O)c3ccc(C)cc3)C(COC(=O)c3ccc(C)cc3)O2)c(=O)n1 (stereo not given) showed a growth inhibition of -3.05%.
CC(C)Cn1cnc2c(Cl)nc3ccccc3c21 showed a growth inhibition of -11.8%.
For O=c1cc(-c2ccc(F)cc2)oc2ccccc12, the growth inhibition was 30.4%.
For CC(=O)OCC12CCC(C)=CC1O[C@H]1[C@@H](OC(C)=O)[C@H](OC(C)=O)[C@]2(C)[C@@]12CO2 (stereo not given in full), the growth inhibition was 30.9%.
For COC(=O)C(Cl)(Cl)c1nc(NC(C)=O)[nH]c(=O)c1Cl, the growth inhibition was 0.45%.
Work on O=C(Nc1ccc(F)cc1)C(=O)C(C1OC(=O)c2ccccc21)[N+](=O)[O-] (stereo not given) yielded a growth inhibition of 15.8%.
With O=C1CC2(CCCc3sccc32)C(=O)N1 (stereo not given) the growth inhibition was -14.1%.
In the case of Cn1c(=O)c2c(nc(CCCCCCCCc3nc4c(c(=O)n(C)c(=O)n4C)n3C)n2C)n(C)c1=O, the growth inhibition is reported as -14.7%.
In the case of O=C1/C(=C\c2ccccn2)c2ccccc2N1Cc1ccccc1, the growth inhibition is reported as 22.3%.
Compound CC12NN=NC1C(=O)NC2=O (stereo not given) has a growth inhibition of -5.05%.
In the case of CCCCC(=O)N1SC(NC(=O)OC)=Nc2ccccc21, the growth inhibition is reported as 76.2% (active).
Compound Clc1ccc2c(c1)-c1c3c(nn1-c1ccccc1)-c1ccccc1SC3O2 (stereo not given) has a growth inhibition of -13.6%.
With CC(=O)C(N)C(C)C (stereo not given) the growth inhibition was 7.95%.
With CN(C)C(=S)/N=c1\ssc(=S)n1Cc1cccs1 the growth inhibition was 12%.
In the case of CCOC(=O)C1CC(C)CC1=O (stereo not given), the growth inhibition is reported as 0.2%.
For N#Cc1ccc(/C=N\NC(=O)CCSCCC(=O)N/N=C/c2ccc(C#N)cc2)cc1, the growth inhibition was 7.45%.
With CCOC(=O)c1ccc(NC(=O)Nc2cc(C(F)(F)F)ccc2Cl)cc1 the growth inhibition was 94% (active).
In the case of CCOC(C)C=O (stereo not given), the growth inhibition is reported as -25.9%.
With CC(C)(C)NC(=O)C12C3C4C1C1C2C3C41C(=O)NC(C)(C)C (stereo not given) the growth inhibition was -19.5%.
Work on COC(=O)/C=C(\C)Nc1cccc([N+](=O)[O-])c1 yielded a growth inhibition of -7.3%.
COC(=O)C1Cc2ccccc2C1=O (stereo not given) gave a growth inhibition of -6.45%.
For CCC(CCCCCc1ccccc1)(C(=O)O)C(=O)O, the growth inhibition was -2.95%.
For CC1CN=C(N(C(=O)Nc2ccc(Cl)c(Cl)c2)c2ccccc2)S1 (stereo not given), the growth inhibition was -3.3%.
COC(=O)c1c(O)ccc(O)c1C(=O)OC showed a growth inhibition of -21.6%.
O=C(CCCCCCCCC(=O)NCC1(c2ccccc2)CCNCC1)NCC1(c2ccccc2)CCNCC1 showed a growth inhibition of -11.2%.
In the case of NC(=O)C(CCN1CCCCC1)c1ccccc1 (stereo not given), the growth inhibition is reported as 24.8%.
In the case of CC(C)(C)OC(=O)N1CC(C)(C)N2C(=O)C3(CCCO3)C12 (stereo not given), the growth inhibition is reported as 5.65%.
O=[N+]([O-])c1cccc(C2=NON(c3ncccn3)C3N=CC=CN23)c1 (stereo not given) showed a growth inhibition of 26.1%.
Work on O=C1NC(=O)[C@@H](OCC2CCCCC2)[C@@H]2OCC3OC(C(O)C3O)C12 (stereo not given in full) yielded a growth inhibition of -5.7%.
O=C(NO)/C(CC(=O)c1ccccc1O)=N\O showed a growth inhibition of -7.75%.
Work on COc1cccc2c1N=c1c(Cl)c3c(c(Cl)c1O2)=Nc1c(OC)cccc1O3 yielded a growth inhibition of -20.4%.
For CN=Cc1ccccc1O.CN=Cc1ccccc1O.[Cu+2], the growth inhibition was 3.05%.
